Inconclusive results are not listed. The source made the active and inactive calls. Calls come from the whole dose curve; as a rule, active = well fitted inhibition curve with a large enough effect; inconclusive = small, poorly fitted or top-dose-only effect; inactive = flat fitted curve, though single readings scatter.
Tests used:
Assay in all cases: qHTS profiling for inhibitors of Plasmodium falciparum proliferation (AID 504749); note: nearly all actives have a fitted effect of over 60% in size
Details in all cases: P. falciparum in erythrocytes, SYBR Green DNA, 72 h; series mostly up to 28.7 µM
ATS95 = tested on: ATS95
Summary of the method: (§1)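 Readout was DNA-dye fluorescence from lysed cultures, ex 485/em 535 nm. Parasitized red cells had grown 72 h with compound; data scaled between 0.29 uM artemisinin and DMSO wells and corrected using vehicle-only plates.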

C2A = tested on: C2A
Summary of the method: as §1

CP185 = tested on: CP185
Summary of the method: as §1

CP191 = tested on: CP191
Summary of the method: as §1

CP192 = tested on: CP192
Summary of the method: as §1

CP194 = tested on: CP194
Summary of the method: as §1

CP201 = tested on: CP201
Summary of the method: as §1

CP203 = tested on: CP203
Summary of the method: as §1

CP211 = tested on: CP211
Summary of the method: as §1

CP215 = tested on: CP215
Summary of the method: as §1

CP217 = tested on: CP217
Summary of the method: as §1

CP237 = tested on: CP237
Summary of the method: as §1

CP238 = tested on: CP238
Summary of the method: as §1

CP250 = tested on: CP250
Summary of the method: as §1

CP252 = tested on: CP252
Summary of the method: as §1

CP256 = tested on: CP256
Summary of the method: as §1

CP260 = tested on: CP260
Summary of the method: as §1

CP262 = tested on: CP262
Summary of the method: as §1

CP265 = tested on: CP265
Summary of the method: as §1

CP247 = tested on: CP247
Summary of the method: as §1

Measured: Potency

CCOC(=S)SSC(=S)OCC
not listed: CP247
inactive: all other assays above

CC/C=C\C/C=C\C/C=C\C/C=C\C/C=C\CCCC(=O)O
not listed: CP247
inactive: all other assays above

c1ccc2c(c1)OCC(CN1CCCCC1)O2 (stereo not given)
not listed: CP237
inactive: all other assays above

CN(Cc1ccccc1)Cc1ccccc1
not listed: CP260
inactive: all other assays above

CCCCC(CC)CCC(CC(C)C)OS(=O)(=O)O (stereo not given)
not listed: CP260
inactive: all other assays above

NC(=O)C1c2ccccc2CCc2ccccc21
not listed: CP247
inactive: all other assays above

CCCCO
not listed: CP215
inactive: all other assays above

CN1C(C(=O)Nc2ccccn2)C(=O)c2sc(Cl)cc2S1(=O)=O (stereo not given)
not listed: CP237
inactive: all other assays above

Cc1ncc(C[n+]2csc(CCOP(=O)(O)O)c2C)c(N)n1
not listed: CP250
inactive: all other assays above

OCCCNc1ccccc1
not listed: CP247
inactive: all other assays above
